Molecules are shown by their SMILES. About 83,000 compounds went through this panel and 20% of them were active in at least one assay; those are over-represented in the sample as a whole.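 Compound tested at a single concentration for 48 hours in 96-well plates; a percent growth value below 10 was scored as active.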 Activity calls are given as the source filed them.

The subject of the assay is HL-60(TB) leukemia. The assay can be described thus: NCI-60 one-dose screen, 48 h (100 = growth as untreated, 0 = no growth, -100 = all killed). As to conditions: 10 µM unless noted.
Consider `Nc1cc(-c2c[nH]c3ccc(Cl)cc23)nc2cc(-c3c[nH]c4ccccc34)nn12`, for which the growth is -18.2% (active).

For the molecule `O=C(Nc1ccc(I)cc1F)c1cc(-c2ccc(F)cc2F)ccc1O`, the growth is -30.4% (active).

With `Cc1ccc2c(c1)C(=O)/C(=C/c1c[nH]c3ccccc13)S2`, the growth is 14.9% (inactive).

Regarding `Cn1cc(-c2cc(N)n3nc(-c4cn(C)c5ccc(Cl)cc45)cc3n2)c2ccccc21`, the growth is 92.5% (inactive).

Take `CN1CCN(Cc2ccc(NC(=O)c3cncc(C#Cc4cnc5ccc(N[C@H]6CCOC6)nn45)c3)cc2C(F)(F)F)CC1`: the growth is -54.4% (active).

As for `O=C(N=Nc1c(O)[nH]c2ccc(Br)cc12)c1ccc2nc(-c3ccccc3)[nH]c2c1`, the growth is 30.9% (inactive).

With `Cc1cccc(-c2ccccc2Oc2ccc3nnc(Cl)n3n2)c1`, the growth is 108% (inactive).

For `NS(=O)(=O)c1ccc(CCNC(=O)CSc2ccc(-c3ccc(Br)cc3)nn2)cc1`, the growth was 55.4% (inactive).

As for `C=C1CCC2C3(C)COC(c4ccc(F)cc4)OC3CCC2(C)C1CC(O)C1=CCOC1=O` (stereo not given), the growth was 35.9% (inactive).

With `O=c1oc2ccc(-c3ccc(F)cc3F)cc2c(=O)n1-c1ccc(Cl)c(C(F)(F)F)c1`, the growth is 1.38% (active).

Consider `Cc1ccc([C@H]2C(C(=O)c3ccc(Cl)cc3)C3(N[C@@H]2c2ccccc2)C(=O)Nc2ccc(Cl)cc23)cc1` (stereo not given in full), for which the growth is 34.1% (inactive).

Consider `Cc1ccc(-c2ccc(SCC(=O)Nc3ccc(S(N)(=O)=O)cc3Br)nn2)cc1`, for which the growth is 100% (inactive).

On to `O=C1Nc2ccc(F)cc2/C1=C/c1cccc(OCc2ccccc2)c1`, for which the growth is -17.4% (active).

For the molecule `Cc1ccc(CSc2nc(-c3ccc(F)cc3)c(C#N)c(=O)[nH]2)cc1`, the growth was 56.6% (inactive).

In the case of `O=C(Nc1ccc(Br)cc1)Nc1ccc(-c2ccc3c(c2)NC(=O)/C3=C\c2ccc[nH]2)cc1`, the growth is 33.4% (inactive).

As for `O=CNc1ccc(-n2cnc3cc(-c4ccc(O)cc4)ccc32)cc1`, the growth is 64.2% (inactive).

Turning to `CCOc1ccc2[nH]c(=O)c(C(c3nnnn3CC3CCCO3)N3CCN(Cc4ccccc4)CC3)cc2c1` (stereo not given), the growth is 149% (inactive).

As for `O=c1ccc(Cn2c(C(F)(F)F)cc3c(Cl)ncnc32)c[nH]1`, the growth was -20.6% (active).

For the molecule `Cc1ccc(-c2nc(C#N)c(S(=O)(=O)N3CCN(S(=O)(=O)c4ccc(Cl)cc4)CC3)o2)cc1`, the growth is 79.9% (inactive).

For `N#CC1=C(c2cccs2)Nc2c(c(-c3ccccc3)nn2-c2ccccc2)C12C(=O)Nc1ccc(Br)cc12` (stereo not given), the growth is -7.78% (active).

In the case of `CC(=O)Oc1ccc(/C=C/C(=O)N[C@@H](Cc2ccccc2)C(O)C(=O)NCc2ccccc2)cc1OC(C)=O` (stereo not given in full), the growth was 79.4% (inactive).

Take `CN1CCN(c2ccc(C(=O)/C=C/c3cc(Br)ccc3F)cc2)CC1`: the growth is -22.1% (active).

`CNS(=O)(=O)c1ccc(Nc2ccc(C(F)(F)F)cc2)c(-c2cn(C)cn2)c1`: the growth is 48% (inactive).

On to `COc1ccc(/C=C2\C(=O)Nc3ccc(Cl)cc32)cc1OCc1ccccn1`, for which the growth was 64.7% (inactive).

On to `CCCCCCCCCCCCCCCCCCCC(=O)NCCc1c[nH]c2ccc(O)cc12`, for which the growth was 52.8% (inactive).

For `O=C(CSc1nc2sc3c(c2c(=O)n1-c1ccc(Cl)cc1)CCCC3)NNC(=O)c1ccc(Br)cc1`, the growth was 91.1% (inactive).

For `C=C1CCC2C3(C)COC(c4cc(F)cc(F)c4)OC3CCC2(C)C1C/C=C1/C(=O)OCC1O` (stereo not given), the growth was -9.61% (active).

With `C#CCOc1cc(N(CC)CC)ccc1C(C(=O)NC(C)(C)C)N(C(=O)C1CCc2cc(F)ccc2O1)c1ccc(F)cc1F` (stereo not given), the growth is 6.7% (active).

For the molecule `CC(C)C1=C[C@@]23CC[C@@H]4[C@](C)(CCC[C@]4(C)C(=O)NCc4ccccc4)[C@H]2C[C@@H]1[C@H]1C(=O)OC(=O)[C@H]13`, the growth is 3.62% (active).

For the molecule `COc1ccc(SC2c3cc(OC)ccc3Oc3nc(N)c(C#N)c(N)c32)cc1` (stereo not given), the growth is 64.7% (inactive).

Consider `O=C1Nc2ccc(F)cc2/C1=C/C(=O)c1cc2ccccc2oc1=O`, for which the growth was 85.6% (inactive).

As to `COc1ccc(-c2nc3cc(C)ccc3n2CC(=O)N=Nc2c(O)[nH]c3ccc(Br)cc23)cc1`, the growth was 39.4% (inactive).

For the molecule `Cc1nn(-c2ccccc2)c2ncn(CC(=O)N/N=C/c3c[nH]c4ccccc34)c(=O)c12`, the growth is 83.8% (inactive).

On to `CN(C)CCOc1ccc(C(=O)C2[C@H](c3ccc(Cl)cc3)[C@@H](c3ccccc3)NC23C(=O)Nc2ccccc23)cc1` (stereo not given in full), for which the growth was 35.1% (inactive).

For the molecule `COc1ccc(-c2nc3ccccc3n2CC(=O)N=Nc2c(O)[nH]c3ccc(Br)cc23)cc1`, the growth was 45.2% (inactive).

For the molecule `O=C1Nc2cc(Cl)ccc2/C1=C/c1ccc(OCc2ccc(Br)cc2F)cc1`, the growth is 81.5% (inactive).

`Cc1ccc2c(c1)/C(=C/C(=O)c1cc3ccccc3oc1=O)C(=O)N2`: the growth was 53% (inactive).

`COc1ccc2nc(NC(=O)c3ccc(N(C)C)cc3)sc2c1`: the growth is 51.5% (inactive).

`CC(C)C[C@H](NC(=O)[C@@H]1CCCCCCCCCCC(=O)N[C@@H](CC(=O)N2CCC[C@@H]2C2CCCC2)C(=O)N1)B(O)O`: the growth is -33.3% (active).

Turning to `N#Cc1ccc(-c2nn(-c3ccc(C(=O)O)cc3)cc2CNc2ccc(Oc3ccccc3)cc2)cc1`, the growth is 34.4% (inactive).

(Values after PubChem BioAssay (NCI).)
